According to PubChem BioAssay AID686978 (National Center for Advancing Translational Sciences (NCATS), 2013):
Several values for one entry are separate records, joined by “and”; a condition that tells them apart may be missing. Identical values can stand only once. Among all 420,000 compounds or so, about 64,000 (15%) were called active. Inconclusive results (about 27%) are left out. The call rests on the fitted dose curve; in most records, active means well fitted inhibition curve with a large enough effect; inconclusive means small, poorly fitted or top-dose-only effect; inactive means flat fitted curve, though single readings scatter. These entries were drawn from the full list. Entries that show only a call come without a potency.
Potency means the concentration at half of the fitted maximal effect.

Experiment: qHTS for Inhibitors of human tyrosyl-DNA phosphodiesterase 1 (TDP1): qHTS in cells in absence of CPT; further: nearly all actives have a fitted effect of over 55% in size
Conditions: DT40 Tdp1-/- hTDP1 cells, no CPT, ATP luminescence, 48 h; activity change, negative = growth inhibition: at 46.2 µM (top of the series)
In short: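 Compound effects on proliferation are scored in DT40 Tdp1-/-;hTDP1 cells in the absence of CPT. ATP levels (CellTiter-Glo luminescence) are recorded after a ≥48 hr, 37 °C incubation.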
With Cc1ccc(C)c(NC(=O)NNC(=O)c2ccc3ccccc3c2O)c1 the Potency was “inactive”. With CCCC(C)n1[nH]c(=O)c2c(C)cc(C)nc21 (stereo unspecified) the Potency was “inactive”. In the case of CCCN1Cc2cccc(C(=O)NCc3ccccc3)c2C1=O, the Potency was “inactive”. For O=C(COC(=O)c1n[nH]c2ccccc12)Nc1ccccc1Br, the Potency was “inactive”. In the case of C=C(C)CNC(=S)N/N=C/c1ccccc1OCC(=O)O, the Potency was “inactive”. In the case of CC(=O)Nc1ccc(C(=O)NNC(=O)CCCCC(=O)NNC(=O)c2ccc(NC(C)=O)cc2)cc1, the Potency was “inactive”. With CCOC(=O)C1CCN(C(=O)Nc2ccc(Cl)cc2)CC1 the Potency was “inactive”. In the case of CCN(CC)c1ccc(C(=O)c2cnc(/N=C/N(C)C)s2)cc1, the Potency was “inactive”. In the case of CC(C)=CC1C(C(=O)O)C1(C)C (stereo unspecified), the Potency was “inactive”. For COC(=O)[C@]1(Cc2ccccc2)N[C@H](CN(C)S(=O)(=O)c2ccc(OC(F)(F)F)cc2)[C@@H]2C(=O)N(C)C(=O)[C@@H]21, the Potency was 23.1 µM (active). For Cc1sc2ncnc(SCC(=O)NC3CCS(=O)(=O)C3)c2c1C (stereo unspecified), the Potency was “inactive”. In the case of CCOC(=O)CC1=CC(=O)Nc2ccccc2N1, the Potency was “inactive”. For O=[N+]([O-])c1ccc2[nH]c3c(c2c1)CCCC3O (stereo unspecified), the Potency was “inactive”. For CCCC(=O)NC(=S)Nc1ccc(CN2CCOCC2)cc1, the Potency was “inactive”. In the case of CC(C)C[C@@H](COCc1ccc(Cl)cc1)N1CCN(C(=O)c2ccc(Cl)cc2Cl)CCC1=O, the Potency was 16.4 µM (active). With CCc1ccc2ncc3c(-c4ccc(C)cc4)nn(CC(=O)NCc4ccccc4)c3c2c1 the Potency was “inactive”. For Cc1cc(Cl)c(S(=O)(=O)NCCC(=O)O)cc1OCC(N)=O, the Potency was “inactive”. With CCN(CC(=O)Nc1ccc(NC(C)=O)cc1)C(=O)CSC(=S)N1CCCC1 the Potency was 7.31 µM (active). For COc1ccc(C2CC(c3ccc(C)cc3)Nc3nc(N)nn32)cc1 (stereo unspecified), the Potency was “inactive”. For CCOc1cc(C)c(Cl)cc1S(=O)(=O)n1nnc2ccccc21, the Potency was “inactive”. In the case of COc1cccc(-c2cc3nc(NCc4ccccc4OC)n(C)c(=O)c3s2)c1, the Potency was 20.6 µM (active). In the case of O=c1c(-c2ccc(F)cc2)nc2cncnc2n1-c1ccccc1, the Potency was “inactive”. For O=C(Nc1cccc(C(=O)N2CCCC2)c1)c1ccccc1, the Potency was “inactive”. With Cn1cc(CCC(=O)NCc2ccc3c(c2)OCO3)c2ccccc21 the Potency was “inactive”. For CCC(c1nnnn1C1CCCC1)N(Cc1cccs1)Cc1cc2cccc(C)c2[nH]c1=O (stereo unspecified), the Potency was 18.4 µM (active). For CCCn1nc(NS(=O)(=O)c2ccc(F)cc2)c2cc3ccccc3nc21, the Potency was “inactive”. With O=S(=O)(c1cnccc1N1CCN(/N=C/c2ccc(Br)cc2)CC1)N1CCCCC1 the Potency was 18.4 µM (active). With COc1cccc(CCNC(=O)COc2cccc3c2OC(C)(C)C3)c1 the Potency was “inactive”. In the case of CC1(c2ccc(Cl)cc2Cl)NC(=O)N(CC(=O)Nc2cccnc2Cl)C1=O (stereo unspecified), the Potency was “inactive”. For Cc1ccc(Cn2c(CCCNC(=O)C3CCCCC3)nc3ccccc32)cc1, the Potency was 20.6 µM (active). For Cc1ccc(C)c(N2C(=O)CS/C2=N\NC(=O)c2ccccc2Cl)c1, the Potency was “inactive”. For Cc1nn(Cc2ccc(F)cc2)c(C)c1NC(=O)c1noc2c1CCc1ccccc1-2, the Potency was 18.4 µM (active) and 16.4 µM (active). In the case of Cc1ccc(SCCC(=O)NC(C(C)C)C(C)C)cc1, the Potency was “inactive”. For Cc1ccnc(NC(=O)C(C)N2C(=O)c3ccccc3C2=O)c1 (stereo unspecified), the Potency was “inactive”. In the case of O=C1CCc2cc(S(=O)(=O)N3CCC(C(=O)NCc4ccccc4Cl)CC3)ccc2N1, the Potency was “inactive”. In the case of CCOCCOC(=O)C1=C(C)N(C)C(=O)NC1c1ccccc1F (stereo unspecified), the Potency was “inactive”. With CC(=O)OC[C@H]1O[C@@H](O[C@H]2[C@H](O)[C@@H](OC(=O)c3ccccc3C(=O)O)[C@H](O)O[C@@H]2COC(C)=O)[C@H](O)[C@@H](OC(=O)c2ccccc2C(=O)O)[C@@H]1O the Potency was “inactive”. With O=C(CNC(=O)c1cccnc1)N/N=C/c1cc(Br)c(O)c(Br)c1 the Potency was “inactive”. For C=CCOc1ccc(/C=C/C(=O)OCC(=O)NC2CCCCCC2)cc1, the Potency was “inactive”. For COc1ccc(OC)c(-n2nnc(-c3nc(-c4cc(OC)c(OC)c(OC)c4)no3)c2C)c1, the Potency was “inactive”. In the case of CC(=O)OCCOCn1cnn2c(=O)c(Br)c(C)nc12, the Potency was “inactive”. For O=c1c2cc(Br)ccc2nc(-c2cccc(Cl)c2)n1O, the Potency was 23.1 µM (active). With O=C(c1csnn1)N1CCC2(CC1)CN(c1ncccn1)C2 the Potency was “inactive”. With CCOC(=O)c1sc(NC(=O)COc2ncnc3ccccc23)c(C(=O)OCC)c1C the Potency was “inactive”. With COc1cc2c(cc1OC)C(c1ccncc1)CC(=O)N2 (stereo unspecified) the Potency was “inactive”. In the case of COCCNc1nc(NCc2ccc(NC(C)=O)cc2)c2sccc2n1, the Potency was “inactive”. In the case of Cc1cc(O)c(Sc2ccccc2)c(=O)o1, the Potency was “inactive”. With CCOC(=O)c1c(-c2ccc(C)cc2C)csc1NC(=O)CSc1nnnn1C the Potency was 20.6 µM (active). In the case of COCCCNS(=O)(=O)c1cccc(S(=O)(=O)c2cccc(S(=O)(=O)NCCCOC)c2)c1, the Potency was “inactive”. For NC(=S)N/N=C/c1ccc([N+](=O)[O-])cc1, the Potency was “inactive”. With COc1cccc(N=c2oc3c(C)ncc(CO)c3cc2C(N)=O)c1 the Potency was “inactive”.
